In PubChem BioAssay:
Results with a measured potency or affinity are listed apart. Results filed as inconclusive are left out. Activity calls are given as the source filed them. Unless noted, the rule behind the calls is not given here.

Legend:
[1] = RMG-1 ovarian cancer cell viability loss – cherry-pick, dose response (AID 687029;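 active = signal drop whose fitted half-maximal concentration is at most twice the top valid dose, in every test run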;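 note: cells exposed to compound for 96 hours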)
[2] = IOSE-T80 viability loss, PAX8-independent line – cell-based, cherry-pick, selectivity assay for PAX8 inhibitor project, dose response (AID 687032;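 active = fitted half-maximal concentration for viability loss no higher than twice the top valid dose, in every repeat run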;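 note: cells exposed to compound for 96 h before reading; 0% = neutral control wells and -100% = 2 µM mitoxantrone kill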)
[3] = CMV-driven luciferase expression suppression in HEK293 – cell-based, luminescence, dry powder, counter-screen for Pax8 inhibitor project, dose response (AID 743020;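 active = signal-lowering compounds whose fitted half-maximal concentration is at or below twice the top tested dose in every run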;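 note: HEK293 cells stably expressing the CMV luciferase reporter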)
[4] = general cell-killing toxicity readout – plate reader, dry powder samples, cytotoxicity control for PAX8 inhibitor project, dose response (AID 743021)
[5] = IGROV1 cell killing – plate reader, dry powder samples, PAX8 inhibitor project, dose response (AID 743043);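 note: more negative means fewer viable cells or more cytotoxicity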
[6] = OVCAR-3 cell viability loss – plate reader, dry powder samples, PAX8 inhibitor project, dose response (AID 743044); settings: max activity: at 35 µM, stronger effect = lower value unless noted
[7] = toxicity toward immortalized ovarian surface epithelium – cell-based, plate reader, dry powder samples, cytotoxicity control for PAX8 inhibitor project, dose response (AID 743045);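 note: 0% = neutral control median and -100% = positive control median; more negative values mean more cell killing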
[8] = A2780 cell killing – plate reader, dry powder samples, cytotoxicity control, dose response (AID 743046);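 note: 0% = neutral control wells and -100% = cytotoxic reference compound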
[9] = OVCAR8 cell viability loss – plate reader, dry powder samples, PAX8 project, dose response (AID 743197)

Measured: max activity

C[C@@H]1CN([C@@H](C)CO)C(=O)c2cc(NC(=O)Nc3ccc(C(F)(F)F)cc3)ccc2O[C@@H](C)CCCCO[C@H]1CN(C)Cc1ccc(Cl)c(Cl)c1
inactive: [1] | [2] | [3] | [4] | [5] | [6] -12.8% [at 0.26 µM, stronger effect = lower value] | [7] | [8] | [9]

C[C@@H]1CN([C@H](C)CO)S(=O)(=O)c2ccc(C#Cc3ccncc3)cc2O[C@H]1CN(C)C(=O)Nc1ccc2c(c1)OCO2
inactive: [1] | [2] | [3] | [4] | [5] | [6] -26.8% [at 16 µM, stronger effect = lower value] | [7] | [8] | [9]

C[C@@H]1CN([C@H](C)CO)C(=O)c2cc(NC(=O)c3ccncc3)ccc2O[C@@H](C)CCCCO[C@H]1CN(C)Cc1ccc(C(F)(F)F)cc1
inactive: [1] | [2] | [3] | [4] | [5] | [6] 14.3% [at 0.5 µM, stronger effect = lower value] | [7] | [8] | [9]

C[C@H](CO)N1C[C@H](C)[C@@H](CN(C)CC2CCCCC2)Oc2ccc(NC(=O)Nc3ccc4c(c3)OCO4)cc2CC1=O
inactive: [1] | [2] | [3] | [4] | [5] | [6] 15.5% [at 1 µM, stronger effect = lower value] | [7] | [8] | [9]
